Measured values reported in PubChem BioAssay (NCI).
The panel holds about 79,000 compounds, 15% with a hit somewhere; the sample as a whole holds those more often. No stated cut-off is given here; in the data, active means growth inhibition above about 70%; inactive means the rest.

Experiments:
[1] = NCI Yeast Anticancer Drug Screen. Data for the rad50 strain (AID 155);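 further: 0% = growth of vehicle-only cultures of the same strain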; details: S. cerevisiae rad50 strain growth inhibition; at 50.0 µM; hits give high values
Procedure, shortened: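 Relative growth inhibition (compound vs vehicle) was measured in yeast with a defined repair-gene alteration.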

[2] = NCI Yeast Anticancer Drug Screen. Data for the mec2-1 strain (AID 157); details: S. cerevisiae mec2-1 strain, at 50.0 µM, hits give high values
Procedure, shortened: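 Each compound was tested on mec2-1 yeast, a strain altered in DNA damage repair or cell cycle control. Growth inhibition is reported relative to vehicle.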

[3] = NCI Yeast Anticancer Drug Screen. Data for the sgs1 mgt1 strain (AID 161);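 further: 0% = growth of cultures given vehicle only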; details: S. cerevisiae sgs1 mgt1 strain, at 50.0 µM, hits give high values
Procedure, shortened: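 Mutant yeast exposed to compound; growth scored against vehicle-only wells.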

[4] = NCI Yeast Anticancer Drug Screen. Data for the cln2 rad14 strain (AID 165);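 further: 0% = growth equal to vehicle treated cultures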; details: S. cerevisiae cln2 rad14 strain, at 50.0 µM, hits give high values
Procedure, shortened: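 Test compounds were added to cln2 rad14 yeast cultures; inhibition of growth was then determined by comparison with vehicle treatment.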

[5] = NCI Yeast Anticancer Drug Screen. Data for the bub3 strain (AID 167); details: S. cerevisiae bub3 mutant strain, at 50.0 µM, hits give high values
Procedure, shortened: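 Screening used yeast with an engineered genetic alteration affecting cell cycle control. Compound-exposed cultures were compared with vehicle cultures, and reduced growth was taken as inhibition.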

[6] = NCI Yeast Anticancer Drug Screen. Data for the mlh1 rad18 strain (AID 175); details: S. cerevisiae mlh1 rad18 strain growth inhibition; at 50.0 µM; hits give high values
Procedure, shortened: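 Inhibition values reflect reduced growth of mutant yeast versus vehicle-treated controls following compound exposure; the mutations affect DNA damage repair.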

Measured: growth inhibition

C[Si](C)(C)c1ccc(-c2ccccc2)cc1
inactive: [1] 20.1% | [2] -8.65% | [3] 2.25% | [4] -61.7% | [5] 22.5% | [6] -18.4%

C=CCNC(=S)Nc1c(C)cc(C)cc1C
inactive: [1] 7.2% | [2] 8.4% | [3] 9.65% | [4] -51.4% | [5] 4.3% | [6] 12.2%

CC(=O)c1cc(C)c(C)cc1C
inactive: [1] -13.9% | [2] 7.6% | [3] -2.5% | [4] -12% | [5] 1.65% | [6] -12.5%

CC(=O)NC1CCC(Cc2ccccc2)CC1 (centres undefined)
inactive: [1] 6.2% | [2] -7.65% | [3] -11.3% | [4] -93.3% | [5] -22.3% | [6] -3.9%

O=C(O)CNC(=S)SCc1ccccc1
inactive: [1] 10% | [2] -11.9% | [3] -11.1% | [4] -35.8% | [5] 11.2% | [6] 10.8%

Clc1cc(Cl)c(SSc2cc(Cl)c(Cl)cc2Cl)cc1Cl
inactive: [1] -11.6% | [2] 1.15% | [3] -18.1% | [4] -71.5% | [5] 0.75% | [6] -22.6%

Cc1cc(Br)ccc1NC1=CC(=O)C(=O)c2ccccc21
inactive: [1] 9.95% | [2] 19.6% | [3] -3.4% | [4] 11.3% | [5] 13.2% | [6] 32.1%

COc1ccc(CN=CN/C(C#N)=C(\N)C#N)cc1OC
inactive: [1] -21.2% | [2] -49.8% | [3] -28.6% | [4] 6.55% | [5] 4.35% | [6] -23.6%

Nc1nc(N)nc(COc2ccccc2Cl)n1
inactive: [1] 6.5% | [2] 8.5% | [3] 8.35% | [4] 9.4% | [5] 15.2% | [6] 13.2%

O=C(O)Cc1cc(=O)[nH]n(-c2ccccc2)c1=O
inactive: [1] 14.2% | [2] 8.6% | [3] -1.3% | [4] 10% | [5] -4.65% | [6] 13.8%

O=C1CC(SC(=S)N2CCCCC2)C(=O)N1c1ccccc1 (centres undefined)
inactive: [1] -19.6% | [2] 7.55% | [3] -2.55% | [4] -30.2% | [5] 7.25% | [6] 13.2%

CN1CN(C(=O)N2CN(C)C(=O)N(C)C2)CN(C)C1=O
inactive: [1] -10.8% | [2] -13.6% | [3] -23.6% | [4] 3.45% | [5] -14.2% | [6] -37.4%

ON=C(C1CCCCC1)C1CCCCC1
inactive: [1] -7.35% | [2] -29.1% | [3] -13% | [4] -37.6% | [5] -18.3% | [6] -32.9%

O=C(O)c1ccc2c(c1)Cc1ccccc1-2
inactive: [1] 30.5% | [2] 47.9% | [3] 51.3% | [4] 45.1% | [5] 35.6% | [6] 42%

Cc1ccc(S(=O)(=O)C(c2ccccc2)C(Br)C(=O)c2ccccc2)cc1 (centres undefined)
inactive: [1] -0.25% | [2] 0.35% | [3] 18.2% | [4] 7.3% | [5] 1.55% | [6] -8.4%

COc1ccc(C(=O)CCc2cccc(NC(=O)CCCl)c2)cc1
inactive: [1] -17.6% | [2] 6.2% | [3] 6.45% | [4] -9.1% | [5] -6.85% | [6] -11.8%

COc1ccc(C2C(C#N)=C(S)N(C3OC(COC(C)=O)C(OC(C)=O)C(OC(C)=O)C3OC(C)=O)C(c3ccccc3)=C2C(C)=O)cc1 (centres undefined)
inactive: [1] 44% | [2] 38.4% | [3] 42% | [4] -4.2% | [5] -38.9% | [6] 39%

CN1CCOC1(C)CO (centres undefined)
inactive: [1] 3.85% | [2] -16.7% | [3] -10.3% | [4] -20.6% | [5] -8.5% | [6] -55%

CSc1sc2ccc(S(=O)(=O)O)cc2[n+]1C
inactive: [1] 24.1% | [2] -6.7% | [3] 15.7% | [4] -4.4% | [5] -1.85% | [6] 9.8%
